# Calls of active or inactive are those of the source. Unless noted, the rule behind the calls is not given here.
# What was measured:
# [1] = A549 cell viability effects, profiling panel, calcein-AM fluorescence, 48 h, basal (AID 1162); conditions: higher = more signal; note: test concentration not given here
# [2] = adipocyte viability effects, profiling panel, cell-based, 3T3-L1 adipocytes, calcein-AM fluorescence, 48 h, basal (AID 1163); conditions: 3T3-L1 adipocytes viability, higher = more signal; note: test concentration not given here
# [3] = HepG2 cell viability effects, profiling panel, calcein-AM fluorescence, 48 h, basal (AID 1164); conditions: higher = more signal; note: test concentration not given here
# [4] = MM1S cell viability effects, profiling panel, calcein-AM fluorescence, 48 h, basal (AID 1165); conditions: higher = more signal;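 note: viability of MM1S multiple myeloma cells under basal unstimulated conditions; test concentration not given here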
# [5] = basal RPMI8226 viability, no added stimulus, profiling panel, cell-based, calcein-AM fluorescence, 48 h, PK04 Diversity Set (AID 1166); conditions: RPMI8226 myeloma viability, higher = more signal;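 note: cells grown under basal conditions without added stimulus; test concentration not given here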
# [6] = basal HepG2 mitochondrial membrane potential changes, profiling panel, cell-based, JC-1 fluorescence, 24 h, 100 nL compound (AID 1167); conditions: higher = more signal; note: test concentration not given here
# [7] = basal 3T3-L1 adipocyte mitochondrial potential changes, profiling panel, cell-based, JC-1 fluorescence, 3T3-L1 adipocytes, 24 h, 100 nL compound (AID 1168); conditions: JC-1 mitochondrial fluorescence, higher = more signal, called active from +8 up or from −8 down; note: test concentration not given here
# [8] = basal RPMI8226 mitochondrial membrane potential changes, profiling panel, cell-based, JC-1 fluorescence, 24 h, 100 nL compound (AID 1169); conditions: RPMI8226 myeloma, JC-1 mitochondrial potential fluorescence, higher = more signal; note: test concentration not given here
# [9] = basal MM1S mitochondrial membrane potential changes, profiling panel, cell-based, JC-1 fluorescence, 24 h, 100 nL compound (AID 1170); conditions: higher = more signal; note: test concentration not given here
# [10] = A549 lung cancer cell viability effects, profiling panel, resazurin fluorescence, 24 h, PK04 Diversity Set (AID 1171); conditions: higher = more signal, called active from +8 up or from −8 down; note: test concentration not given here
# [11] = HepG2 liver cancer cell viability effects, profiling panel, resazurin fluorescence, 24 h, PK04 Diversity Set (AID 1172); conditions: higher = more signal; note: test concentration not given here
# [12] = basal S. cerevisiae growth modulation, no modifier, primary screen, OD600, strain BY4716, 24 h, basal condition (AID 1173); conditions: OD600, 24 h, higher = more signal, called active from +8 up or from −8 down
# [13] = MM1S myeloma cell viability, profiling panel, resazurin fluorescence, basal, 24 h, PK04 Diversity Set (AID 1174); conditions: higher = more signal, called active from +8 up or from −8 down;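 note: MM1S multiple myeloma cell line; test concentration not given here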
# [14] = target: Dihydroorotate dehydrogenase (quinone), mitochondrial (Plasmodium falciparum (isolate 3D7)) (UniProt Q08210); test: PfDHODH enzyme inhibitors, primary screen, biochemical, C-terminal His tag, absorbance 600 nm (AID 1175); conditions: DCIP absorbance 600 nm, higher = more signal, called active from +8 up or from −8 down;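 note: recombinant parasite enzyme with a five histidine tag at its C terminus; test concentration not given here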
# [15] = P. aeruginosa biofilm formation inhibitors, primary screen, strain PAO1, LB-PBS medium, absorbance 600 nm (AID 1176); note: test concentration not given here; conditions: P. aeruginosa PAO1 growth/biofilm, A600, 12 h; higher = more signal
# [16] = S. cerevisiae RM11-1a growth modifiers, primary screen, strain RM11-1a, OD600, basal, 24 h (AID 1177); conditions: OD600, 24 h, higher = more signal, called active from +8 up or from −8 down;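 note: cultures grown under basal conditions with no added stressor; test concentration not given here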
# [17] = E. coli acrAB mutant growth effects, primary screen, E. coli filamentation inducers, strain DRC39, OD650, 24 h (AID 1178); conditions: higher = more signal, called active from +8 up or from −8 down;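 note: growth measured as culture turbidity by optical density at 650 nm; test concentration not given here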
# [18] = E. coli acrAB mutant growth effects, primary screen, E. coli filamentation inducers, strain DRC39, OD650, 48 h (AID 1179);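 note: screen aims at cell division blockers that make cells filament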; conditions: E. coli DRC39 delta-acrAB growth, higher = more signal, called active from +8 up or from −8 down
# [19] = RPMI8226 myeloma cell viability, profiling panel, resazurin fluorescence, basal, 24 h, PK04 Diversity Set (AID 1180); conditions: higher = more signal;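 note: RPMI8826 multiple myeloma cell line at 5000 cells per well; test concentration not given here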
# [20] = target: E3 ubiquitin-protein ligase XIAP (Homo sapiens) (UniProt P98170); test: XIAP binders, primary screen, biophysical, small-molecule microarray, fluorescence 635 nm (AID 1181); conditions: small-molecule microarray binding, higher = more signal;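 note: score merges 667 nm emission and signal to noise over triplicate slides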
# E3 ubiquitin-protein ligase XIAP (Homo sapiens), sequence (P98170 whole entry, looked up): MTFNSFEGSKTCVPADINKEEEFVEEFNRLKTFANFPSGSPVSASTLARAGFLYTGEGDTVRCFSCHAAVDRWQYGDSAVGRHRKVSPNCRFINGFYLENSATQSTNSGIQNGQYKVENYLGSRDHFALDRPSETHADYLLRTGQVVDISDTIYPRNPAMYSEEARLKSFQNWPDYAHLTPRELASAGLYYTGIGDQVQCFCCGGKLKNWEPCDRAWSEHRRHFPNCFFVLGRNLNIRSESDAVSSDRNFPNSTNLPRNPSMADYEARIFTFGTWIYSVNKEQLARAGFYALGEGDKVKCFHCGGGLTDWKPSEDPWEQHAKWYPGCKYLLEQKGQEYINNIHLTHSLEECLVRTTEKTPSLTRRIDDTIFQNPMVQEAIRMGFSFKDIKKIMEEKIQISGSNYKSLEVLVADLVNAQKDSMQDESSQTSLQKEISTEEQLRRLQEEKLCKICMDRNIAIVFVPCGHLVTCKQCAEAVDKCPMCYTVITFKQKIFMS
# Dihydroorotate dehydrogenase (quinone), mitochondrial (Plasmodium falciparum (isolate 3D7)), sequence (Q08210 whole entry, looked up): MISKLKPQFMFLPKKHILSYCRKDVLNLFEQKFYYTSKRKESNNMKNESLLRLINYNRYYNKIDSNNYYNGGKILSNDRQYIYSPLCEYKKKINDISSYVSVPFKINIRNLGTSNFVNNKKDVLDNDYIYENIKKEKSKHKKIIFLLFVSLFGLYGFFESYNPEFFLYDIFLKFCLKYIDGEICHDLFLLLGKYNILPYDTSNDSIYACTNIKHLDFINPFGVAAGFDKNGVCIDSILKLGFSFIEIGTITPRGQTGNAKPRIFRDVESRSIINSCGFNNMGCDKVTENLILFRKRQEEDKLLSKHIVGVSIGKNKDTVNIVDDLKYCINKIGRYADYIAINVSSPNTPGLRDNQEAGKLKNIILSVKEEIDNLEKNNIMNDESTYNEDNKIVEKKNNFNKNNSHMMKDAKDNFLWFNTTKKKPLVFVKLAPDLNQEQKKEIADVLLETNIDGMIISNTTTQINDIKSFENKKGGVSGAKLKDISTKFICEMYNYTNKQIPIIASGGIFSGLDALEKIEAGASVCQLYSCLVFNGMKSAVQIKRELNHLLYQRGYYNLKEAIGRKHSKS
Compound,z-score [1],z-score [2],z-score [3],z-score [4],z-score [5],z-score [6],z-score [7],z-score [8],z-score [9],z-score [10],z-score [11],z-score [12],z-score [13],composite z-score [14],z-score [15],z-score [16],z-score [17],z-score [18],z-score [19],composite z-score [20]
CC(C)CNC(=O)[C@@]1(C)c2ccccc2C(=O)N(Cc2ccccc2)[C@H]1c1ccc(CO)cc1,-0.151,-0.751,-0.323,-0.408,0.0402,0.164,-0.491 (inactive),0.0136,-0.216,0.407 (inactive),0.702,-0.11 (inactive),-0.0059 (inactive),-0.362 (inactive),-0.273 (inactive),-1.07 (inactive),0.165 (inactive),-0.185 (inactive),-0.551,-0.395
CC(C)C[C@@H]1NC(=O)[C@@H]2C[C@H](C(=O)NCc3ccc(F)cc3)[C@H](c3ccc(O)cc3)N2C1=O,0.0054,0.305,-1.03,-0.199,-0.214,1.07,0.0421 (inactive),0.182,0.593,0.149 (inactive),-1.5,0.0288 (inactive),0.429 (inactive),-1.36 (inactive),0.891 (inactive),-0.647 (inactive),-0.52 (inactive),-1.2 (inactive),0.734,0.222
C=CCN1C(=O)[C@@]2(O[C@@H](CCO)[C@H]([Si](C)(C)c3ccc(OC)cc3)[C@H]2C)c2cc(NC(=O)[C@H](C)O)ccc21,0.174,0.178,-2.92,-2.69,-4.41,1.89,0.18 (inactive),-0.872,-1.09,-2.25 (inactive),-1.15,-2.34 (inactive),-2.15 (inactive),-0.108 (inactive),1.73 (inactive),2.32 (inactive),0.895 (inactive),0.403 (inactive),-2.3,0.555
C=CCC(OC(C)=O)[C@@H]1[C@@H](N(Cc2cc3ccccc3o2)C(=O)Cc2ccc(OC)cc2)c2cc(OCCCO)ccc2N1C(=O)c1ccc(-c2ccccc2)cc1 (stereo not given in full),0.328,1.05,0.228,-0.841,-1.82,3.42,0.182 (inactive),-0.392,0.415,-0.451 (inactive),-0.877,-0.464 (inactive),1.05 (inactive),0.849 (inactive),-0.558 (inactive),0.275 (inactive),0.66 (inactive),0.16 (inactive),0.337,-0.0575
COc1cc2c(cc1OC)CN(C(=O)[C@@H]1[C@H]3C(=O)O[C@H](c4ccccc4)[C@H](c4ccccc4)N3[C@H](c3ccc(OCCO)cc3)[C@@]13C(=O)Nc1ccc(C#CCCO)cc13)CC2,-0.433,1.06,-0.857,-0.369,-0.987,-1.56,1 (inactive),-0.862,-1.04,0.519 (inactive),-0.0794,0.66 (inactive),0.113 (inactive),1.66 (inactive),2.75 (inactive),1.45 (inactive),0.592 (inactive),-0.13 (inactive),0.768,-0.113
C=CCOC(=O)[C@@H]1[C@H]2C(=O)O[C@H](c3ccccc3)[C@H](c3ccccc3)N2[C@H](c2ccc(OCCOC(=O)[C@@H]3C[C@@H]4C(=O)N5CCC[C@H]5C(=O)N4[C@@H]3c3cccc(OCCO)c3)cc2)[C@@]12C(=O)Nc1ccc(I)cc12,-0.283,0.584,-1.27,-0.16,0.583,-0.853,0.272 (inactive),-0.661,-0.984,0.592 (inactive),0.586,1.53 (inactive),0.356 (inactive),-0.652 (inactive),1.69 (inactive),2.07 (inactive),0.132 (inactive),-0.63 (inactive),0.281,-0.224
C=CCOc1ccc([C@@H]2CC=C(C(=O)OCC)[C@H](c3cccc(Br)c3)N2S(=O)(=O)c2ccc(C)cc2)cc1,0.954,0.261,-0.508,0.394,-0.455,4.43,0.392 (inactive),-0.957,-0.0677,-0.924 (inactive),-0.696,0.465 (inactive),0.262 (inactive),-1.92 (inactive),0.285 (inactive),-0.897 (inactive),-0.273 (inactive),1.05 (inactive),-0.155,-0.258
[N-]=[N+]=Nc1ccccc1C[C@]1(C(=O)NCCN2CCOCC2)N=C(c2ccc(OCCCO)cc2)O[C@H]1c1ccccc1N=[N+]=[N-],0.0861,0.784,-0.111,-2.41,-1.2,1.23,1.27 (inactive),-1,-0.571,-2.47 (inactive),-1.31,-4.84 (inactive),-1.83 (inactive),-0.695 (inactive),-0.596 (inactive),-0.505 (inactive),-0.0345 (inactive),1.31 (inactive),-2.13,0.0402
COC(=O)[C@@]1(Cc2ccc(OC)cc2)[C@H]2c3cc(C(=O)N4CCCC4)n(CCc4ccc(O)c(OC)c4)c3C[C@H]2CN1C(=O)c1ccccc1,-1.47,0.0048,-0.0475,-1.03,-0.254,-0.851,-0.867 (inactive),-0.167,-0.563,1.05 (inactive),-0.21,0.768 (inactive),-0.427 (inactive),-0.474 (inactive),0.467 (inactive),0.279 (inactive),-0.744 (inactive),-0.939 (inactive),-0.125,0.659
C=CCOC(=O)[C@@H]1[C@H]2C(=O)O[C@H](c3ccccc3)[C@H](c3ccccc3)N2[C@H](c2ccc(OCCOC(=O)[C@@H]3C[C@@H]4C(=O)N[C@@H](CCCCNC(C)=O)C(=O)N4[C@@H]3c3ccc(O)cc3)cc2)[C@@]12C(=O)Nc1ccc(I)cc12,0.32,-0.571,-0.179,-0.154,0.165,-0.396,1.21 (inactive),-0.482,-1.14,0.873 (inactive),0.971,1.8 (inactive),0.668 (inactive),-1.19 (inactive),0.42 (inactive),1.67 (inactive),0.514 (inactive),0.099 (inactive),0.616,0.158
[N-]=[N+]=NCc1ccccc1C[C@@]1(C(=O)NCCN2CCOCC2)N=C(c2ccc(OCCCO)cc2)O[C@@H]1c1ccccc1CN=[N+]=[N-],-0.628,0.671,-0.399,-2.59,-2.77,0.787,0.0123 (inactive),-1.06,-0.797,-1.13 (inactive),-0.709,0.326 (inactive),-0.982 (inactive),1.06 (inactive),1.13 (inactive),1.15 (inactive),0.585 (inactive),0.239 (inactive),-0.971,0.0905
C=CC[C@]1(C(=O)N(C)C)N=C(c2ccc(OCCCO)cc2)O[C@H]1c1ccccc1,0.203,1.17,-0.308,-0.27,-1.19,1.5,0.644 (inactive),-0.741,-1.33,1.32 (inactive),0.549,-2.54 (inactive),0.911 (inactive),-0.588 (inactive),-0.484 (inactive),-0.689 (inactive),1.23 (inactive),0.771 (inactive),0.586,0.133
Cc1ccc(N2C(=O)c3ccccc3[C@](C)(C(=O)NC(C)C)[C@@H]2c2ccc(CO)cc2)nc1,-0.465,0.92,-1.37,-1.03,-1.35,-0.42,-0.424 (inactive),-0.586,1.34,0.0095 (inactive),-0.591,0.201 (inactive),0.761 (inactive),-3.7 (inactive),0.599 (inactive),-0.243 (inactive),0.381 (inactive),-0.111 (inactive),0.818,-0.272
COC(=O)[C@]1(Cc2ccccc2N=[N+]=[N-])N=C(c2ccc(OCCCO)cc2)O[C@@H]1c1ccccc1,-3.71,0.561,-5.71,-3.66,-4.01,-2.54,0.911 (inactive),-1.01,-2.86,-5.19 (inactive),-6.11,-1.69 (inactive),-8.86 (active),0.106 (inactive),0.783 (inactive),1.53 (inactive),2.06 (inactive),1.55 (inactive),-7.19,0.007
COC(=O)[C@@]1(Cc2ccc(F)cc2)[C@H]2c3cc(C(=O)N4CCCC4)n(Cc4ccccc4)c3C[C@H]2CN1C(=O)c1ccccc1,-0.858,-0.273,-0.579,-2.1,-4.11,0.49,-0.76 (inactive),-0.104,-0.759,0.0314 (inactive),0.155,1.38 (inactive),-0.874 (inactive),0.335 (inactive),-0.526 (inactive),0.669 (inactive),0.392 (inactive),-0.406 (inactive),-0.922,-0.146
C=CCNC(=O)[C@H]1[C@@H]2C(=O)O[C@@H](c3ccccc3)[C@@H](c3ccccc3)N2[C@@H](c2ccc(O)cc2)[C@]12C(=O)N(C(=O)OCCOC)c1ccc(C#CC3(O)CCCCCC3)cc12,0.904,0.76,2.26,-1.2,-3.53,-1.84,0.509 (inactive),-0.713,-0.808,-0.316 (inactive),-0.0051,-0.897 (inactive),0.221 (inactive),0.157 (inactive),0.806 (inactive),2.27 (inactive),0.665 (inactive),0.951 (inactive),0.41,0.0479
[N-]=[N+]=NCc1ccccc1C[C@]1(C(=O)NCCN2CCOCC2)COC(c2ccc(OCCCO)cc2)=N1,1.18,-0.487,0.652,0.689,-0.699,2.24,0.498 (inactive),-0.218,-1.05,0.169 (inactive),-0.801,-1.36 (inactive),-1.28 (inactive),0.456 (inactive),0.535 (inactive),-0.383 (inactive),0.786 (inactive),0.0653 (inactive),0.106,-0.0125
COCCOC(=O)N1C(=O)[C@@]2(c3cc(C#CCC(C(=O)OC)C(=O)OC)ccc31)[C@H](C(=O)N1CCCCCCC1)[C@H]1C(=O)O[C@H](c3ccccc3)[C@H](c3ccccc3)N1[C@@H]2c1ccc(O)cc1,-0.0336,1.25,-0.125,-0.575,-1.39,0.503,1.1 (inactive),0.439,0.579,0.616 (inactive),-0.124,-0.0861 (inactive),1.09 (inactive),1.49 (inactive),0.1 (inactive),0.451 (inactive),-0.543 (inactive),-0.86 (inactive),0.646,0.312

# — PubChem BioAssay
